Records with an inconclusive call do not appear. Values without a mark were called inactive. The source made the active and inactive calls. Calls come from the whole dose curve; as a rule, active = well fitted inhibition curve with a large enough effect; inconclusive = small, poorly fitted or top-dose-only effect; inactive = flat fitted curve, though single readings scatter. Peptide text beside a SMILES is read from it.
Each molecule was assayed on Zika virus NS2B-NS3 protease (assay: Primary screen GU AMC qHTS for Zika virus inhibitors (AID 1347154;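 note: 0% = no-inhibitor control and -100% = no-enzyme control; nearly all actives have a fitted effect of over 70% in size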)). Conditions: Zika NS2B-NS3 unlinked protease, AMC fluorogenic substrate; series mostly up to 54.1 µM.
From the text: Avindra Nath, Ph.D., National Institute of Neurological Disorders and Stroke (NINDS), Bethesda, MD
Radhakrishnan Padmanabhan, Ph.D., Georgetown University (GU), Washington D.C.
Zika Virus causes congenital defects, including microcephaly and is associated with Guillain-Barre syndrome, eningoencephalitis and myelitis in infected adult. […] Using a target-based approach, we hope to establish a screening paradigm to uncover novel, cell-active NS2B-NS3 protease (Zika Virus) specific inhibitors from NCATS' collection of small molecules using qHTS.
Early Translation Branch (ETB)
National Center for Advancing Translational Sciences (NCATS), Rockville, MD
National Institute of Health (NIH), Bethesda, Maryland
Padmanabhan lab provided the NS2B hydrophilic domain and NS3 protease domain in a noncovalent complex used for the unlinked assay. Control compound aprotinin is obtained from Thermo Scientific (#78432; Waltham, Massachusetts). NS2B-NS3 AMC substrate (Bz-Nle-Lys-Arg-Arg-AMC; Nle-KRR-AMC) purchased from Bachem (#I-1995; Torrance, CA). Ac-VKTGKR-AMC purchased from Genscript or Bachem, Ac-FAAGKR-AMC purchased from Genscript, Ac-GLVKRR-AMC purchased from Genscript, Ac-LKKR-AMC purchased from Genscript.
GU AMC unlinked NS2B-NS3 protease qHTS protocol
Briefly, 3 microL of Zika virus unlinked NS2B-NS3 protease (25 nM for linked final concentration), in assay buffer (10 mM Tris-HCl pH 8.0 with 0.01% Tween 20) was dispensed into a 1,536-well solid-bottom black plate (Greiner Bio One, Monroe, NC). […] Plates were then read immediately on a ViewLux High-throughput CCD imager (PerkinElmer, Waltham, MA) equipped with standard UV fluorescence optics (340(30) nm excitation, 450(20) nm emission) then incubated (room temperature, protected from light) for 15 minutes (~20% conversion). The change in fluorescence intensity over the 15-minute reaction period was normalized against no-inhibitor and no-enzyme controls and the resulting percent inhibition data were fitted to a 4-parameter Hill equation. Aprotinin was used as the intraplate control.

SMILES	outcome	activity change, negative = inhibition
COC(=O)C1=C(C)NC(C)=C(C(=O)OCCCN2CCC(c3ccccc3)(c3ccccc3)CC2)[C@H]1c1cccc([N+](=O)[O-])c1	inactive	
O=C(O)CC/C=C\CC[C@H]1[C@@H](N2CCCCC2)[C@@H](O)C[C@@H]1OCc1ccc(-c2ccccc2)cc1	inactive	
CC1=C(/C=C/C(C)=C/C=C/C(C)=C/CO)C(C)(C)CCC1	inactive	
CC(=O)N[C@@H](CC(=O)O)C(=O)N[C@@H](CCC(=O)O)C(=O)O (Ac-Asp-Glu-OH)	inactive	
CC(NC(=O)Cc1cc(F)cc(F)c1)C(=O)NC(C(=O)OC(C)(C)C)c1ccccc1 (stereo unspecified)	inactive	
CCCCC/C=C\C/C=C\CCCCCCCC(=O)O		4.61% [at 6.83 µM]
CNc1cc(OC)c(C(=O)N[C@H]2CCN(Cc3ccccc3)[C@H]2C)cc1Cl	inactive	
CCCC(=O)Nc1ncnc2c1ncn2[C@@H]1O[C@@H]2COP(=O)(O)O[C@H]2[C@H]1OC(=O)CCC	inactive	
CC(=O)OC(C)OC(=O)C(C)c1ccc(-c2ccccc2)c(F)c1 (stereo unspecified)	inactive	
CC(C)N=c1cc2n(-c3ccc(Cl)cc3)c3ccccc3nc-2cc1Nc1ccc(Cl)cc1	inactive	
CCOC(=O)C1=CC2(CC)CCCN3CCc4c(n1c1ccccc41)C32 (stereo unspecified)	inactive	
